MCF10A rereplic: inducers of DNA re-replication in MCF 10A breast cells; MCF 10A DNA re-replication, Hoechst nuclear intensity, 48 h; Potency, µM (doses to about 46.1 µM), without a hit: at the highest dose activity, positive = re-replication, most hits filed as activators; 350,000 tested, 2.9% active; further: % of control where 0% means no effect; nearly all actives have a fitted effect of over 50% in size
HT1080NT lethal: kills 2HG-producing HT-1080-NT fibrosarcoma cells. 360,000 tested, 1.6% active. AID 686970. Potency, µM (series often up to 46.1 µM), inactives show at the highest dose activity, negative = less viability, usual class: cytotoxic. HT-1080-NT fibrosarcoma viability, CellTiter-Glo ATP luminescence, 48 h;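 further: NT is the 2HG producing partner of a matched IDH1 knockdown line; 0% = DMSO-treated cells and -100% = media-only wells without cells; nearly all actives have a fitted effect of over 55% in size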
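Toxicity toward the 2HG-producing NT line was scored as %Activity, normalised to DMSO and no-cell wells, from CellTiter-Glo luminescence after 48 hours' treatment.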
KB-V1 cytotox: KB-V1 MDR subline cytotoxicity | KB-V1 MDR cells viability, CellTiter-Glo, 72 h | Potency, µM (highest dose often 46.1 µM), hits mostly cytotoxic | 400,000 tested, 3.4% active | AID 1347076; further: on the % scale 0 is the no-effect control and ±100 the full control effect; nearly all actives have a fitted effect of over 60% in size
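Luminescent ATP read-out (CellTiter-Glo, 10 min) measures survival of drug-selected KB-V1 MDR cells after 72 h, 37 degrees C compound exposure. Medium: phenol-red-free DMEM, 10% FBS. Values from fitted concentration-response curves.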
HT1080 IDH1KD tx: kills HT-1080 cells with IDH1 knockdown; 360,000 tested, 2% active; Potency, µM (series often up to 46.1 µM), inactives show at the highest dose activity, negative = toxicity, actives largely listed as cytotoxic; AID 686971; HT-1080 IDH1 knockdown viability, ATP luminescence, 48 h;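 further: 0% = DMSO wells and -100% = cell-free medium wells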
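Luminescent ATP read-out (CellTiter-Glo, 10 min at room temperature) after 48 h compound exposure at 37 °C gave viability of IDH1-knockdown HT-1080 cells. Activity was normalised to DMSO and cell-free wells, then fitted as concentration-response curves.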
KB-3-1 cytotox: KB-3-1 parental cell cytotoxicity | AID 1347075 | KB-3-1 viability, CellTiter-Glo ATP luminescence, 72 h | Potency, µM (top dose mostly 46.1 µM), usual class: cytotoxic | 400,000 tested, 1.4% active; further: on the % scale 0 is the no-effect control and ±100 the full control effect; nearly all actives have a fitted effect of over 60% in size
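Screening of KB-3-1 cells (DMEM, 10% FBS, phenol-red free) ran from lowest to highest compound concentration; after 72 h at 37 °C viability was read luminescently and curves fitted.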
SW480 rereplic: inducers of DNA re-replication in SW480 colon cancer cells; AID 624297; SW480 DNA re-replication, Hoechst DNA content imaging, 48 h; 340,000 tested, 1.8% active; Potency, µM (series often up to 46.1 µM), for the others: at the top dose re-replication activation, usual class: activators; further: % of control where 0% means no effect; nearly all actives have a fitted effect of over 55% in size
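Readout is total intensity of Hoechst-stained nuclei, excited at 405 nm and collected at 500-530 nm. Compound treatment lasted 48 hr at 37 C in 5% CO2 before staining.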
The depositor's hits bear a star; i = inactive; ? = inconclusive; / = no result given; [ ] = another dose, or the depositor's remark. An excerpt weighted towards active compounds, which were near 8% of everything screened. The call rests on the fitted dose curve; in most records, active means well fitted curve in the direction sought with a large enough effect; inconclusive means small, poorly fitted or top-dose-only effect, or another doubt; inactive means no such curve, though single readings can be large; an effect the other way counts as inactive or inconclusive. Potency means the concentration at half of the fitted maximal effect.

SMILES	MCF10A rereplic	HT1080NT lethal	KB-V1 cytotox	HT1080 IDH1KD tx	KB-3-1 cytotox	SW480 rereplic
O=C(NCC(c1cccs1)N1CCOCC1)c1cc(S(=O)(=O)N2CCOCC2)ccc1F (stereo not given)	21.6%	8.0%	i	2.0%	i	3.26µM*
Cc1ccccc1-c1noc(-c2cccnc2N(C)Cc2ccc(Cl)cc2)n1	/	/	?	/	i	/
Cc1cc(O)c(Oc2cc(C)cc(O)c2O)c(O)c1	30.4%	?	i	?	i	18.4µM*
O=C(NCC(c1cccs1)N1CCOCC1)c1cccc([N+](=O)[O-])c1 (stereo not given)	7.3%	?	i	?	i	23.8%
COc1cc2c(cc1OC)C(c1ccccc1)N(C(=O)CCl)CC2 (stereo not given)	16.4µM*	?	9.2µM*	?	4.11µM*	16.4µM*
Cc1cccc(/C=N/Nc2ccc3ccccc3n2)c1	20.6µM*	-6.3%	i	-3.3%	i	-2.3%
Oc1ccc(N2CCN(c3ncnc4sc(-c5ccccc5)cc34)CC2)cc1	?	13µM*	?	?	i	13.9%
CCOc1ccc(NC(=O)CSc2n[nH]c(N)n2)c([N+](=O)[O-])c1	2.6%	6.3%	i	18.4%	i	12.2%
NC(=O)CCCCC1CCSS1 (stereo not given)	6.5%	/	/	/	/	-4.0%
CN=C1C=CC(=C(c2ccc(N(C)C)cc2)c2ccc(N(C)C)cc2)C=C1	17.6%	/	/	/	/	?
COC(=O)c1cccc(NC(=O)Nc2ccc(Cl)c(Cl)c2)c1	?	?	14.6µM*	?	i	-5.9%
Cc1ccc[n+](CC(=O)/C=C2\N(C)c3ccccc3C2(C)C)c1	19.8%	-18.3%	?	?	7.31µM*	1.0%
O=C(Cc1cccs1)NCCc1csc(-c2ccccc2)n1	9.7%	1.9%	i	1.0%	i	-0.3%
CC1(C)c2[nH]c3ccccc3c2C[C@@H]2C(=O)N(Cc3ccc(F)cc3)C(=O)N21	18.4µM*	/	?	/	?	1.6%
Cc1sc2c(c1C)c(=O)n(Cc1ccccc1)c(=O)n2CC(=O)Nc1cccc(Cl)c1	/	/	?	/	i	/
c1ccc(CCn2nnnc2C(c2cccnc2)N2CCN(c3nc4ccccc4s3)CC2)cc1 (stereo not given)	9.9%	-12.6%	?	-16.9%	i	-19.3%
O=S(=O)(c1ccc(Cl)cc1Br)N1CCCCC1	-0.3%	-0.3%	18.4µM*	-29.4%	?	0.1%
COc1ccc2oc(C(=O)OCC(=O)N(CCC#N)c3ccccc3)c(C)c2c1	14.5%	2.6%	?	3.2%	i	0.9%
CC(C)Nc1cccnc1N1CCN(C(=O)c2cc3cc(NS(C)(=O)=O)ccc3[nH]2)CC1	13.0%	/	/	/	/	16.3%
NS(=O)(=O)c1ccc(CCN2C(=O)/C(=C\c3ccc(Cl)cc3)SC2=S)cc1	10.3µM*	1.9%	18.4µM*	5.5%	?	?
CN1CCC(=C2c3ccccc3CC(=O)c3sccc32)CC1	5.7%	?	?	-29.9%	?	/
CN1CCN(S(=O)(=O)c2ccc(N3CCN(S(=O)(=O)/C=C/c4ccccc4)CC3)nc2)CC1	7.31µM*	-20.7%	i	-12.4%	i	?
Cc1ccc(CNC(=O)CCCCn2c(=O)[nH]c3ccsc3c2=O)cc1	2.2%	0.0%	i	-0.3%	i	-3.2%
Cc1oc2c(c1C(=O)O)C(=O)c1ccccc1C2=O	14.9%	2.6%	i	-12.9%	?	-4.6%
Nc1ccccc1Nc1cc(-c2cccc(Cl)c2)nn1-c1ccccc1	0.4%	-13.3%	?	-5.7%	?	?
SMILES	MCF10A rereplic	HT1080NT lethal	KB-V1 cytotox	HT1080 IDH1KD tx	KB-3-1 cytotox	SW480 rereplic
Cc1cc(C)c2ccc(N)nc2c1O	?	10.3µM*	i	?	?	?
COc1ccc(C(NC(=O)c2ccco2)c2ccc(OC)c(OC)c2)cc1 (stereo not given)	25.9%	2.3%	i	-4.1%	i	0.3%
CN1CCN(NC(=O)c2cc(-c3ccc(Br)s3)nc3ccccc23)CC1	23.1µM*	20.6µM*	i	23.1µM*	i	?
CC(C)CNC(=O)C1=CC(c2ccc3c(c2)OCO3)=NS(=O)(=O)N1C	/	/	i	/	i	/
Cc1ccc(NS(=O)(=O)c2cc(NC(=O)c3cc4c(s3)CCCC4)ccc2C)c(C)c1	11.0%	-1.1%	3.66µM*	-5.3%	i	-5.2%
CCCCCCOc1ccc(CC(=O)O)cc1	/	12.7%	/	16.2%	/	/
CCc1ccc(S(=O)(=O)c2nnn3c2nc(NCc2cccc(OC)c2)c2cc(Cl)ccc23)cc1	/	/	i	/	i	/
Cn1c(=O)c(/C=C/c2ccccc2)nc2ccccc21	11.6µM*	-4.6%	14.6µM*	-5.3%	?	?
O=C(NCCN1C(=O)S/C(=C\c2ccc(OC(F)F)cc2)C1=O)C1=COCCO1	18.4µM*	?	?	?	?	20.6µM*
COc1cccc(CN2C(=O)c3ccccc3Sc3ccc(C(=O)NCc4ccccc4)cc32)c1	/	/	i	/	i	/
Cc1ccc2c(c1)c1c3n2CCN(C(=O)CN2CCN(C)CC2)C3CCC1 (stereo not given)	?	23.1µM*	20.6µM*	?	?	?
CCn1c(=O)n(-c2ccc(F)c(Cl)c2)c(=O)c2c3c(sc21)CN(C(C)=O)CC3	/	/	i	/	i	/
COc1ccc(C(=O)N[C@H](C(=O)NCCc2ccc3c(c2)OCCO3)C(C)C)cc1	10.5%	11.5%	i	0.1%	i	0.9%
COC(=O)c1c(NC(=O)c2cc3ccccc3c(=O)o2)sc2c1CCCC2	/	/	i	/	i	/
CCN(Cc1ccccc1)c1ncnc2c1nnn2C	/	/	i	/	i	/
CCOc1ccc(C(=O)CCN2CCCCCC2)cc1	3.26µM*	?	i	?	?	?
Cc1c(NC(=O)c2cc3ccccc3oc2=O)c(=O)n(-c2ccccc2)n1C	-4.2%	19.5%	i	0.0%	i	-4.9%
CC1(C)COC(/C=C/c2ccc([N+](=O)[O-])cc2)=N1	16.4µM*	?	20.6µM*	23.1µM*	?	16.4µM*
COc1ccc(-c2nnc(NC(=O)c3ccc(S(=O)(=O)N(C)CC4CCCO4)cc3)o2)c(OC)c1 (stereo not given)	?	-24.7%	5.8µM*	-25.7%	i	?
N#CC1=C(SCC(=O)NC2CCCCC2)NC(=O)CC1c1ccco1 (stereo not given)	?	5.2%	i	8.5%	14.6µM*	22.2%
